Experimental data as given in PubChem BioAssay AID434961 (Broad Institute, 2010).
About 15 (0.2%) of roughly 7,700 compounds were called active. About 6% were inconclusive and are not listed. For the sample, actives were picked, then their nearest neighbours and some compounds at random. A number with no mark means an inactive call.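 Rule for the calls: active = more than half of replicate wells with inhibition above about 18% (limit read from the data, passing the limit was not always enough); inconclusive = exactly half of replicate wells above that limit; inactive = fewer than half of replicates above it.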

Each molecule was assayed against Regulator of chromosome condensation (Homo sapiens) + GTP-binding nuclear protein Ran (Homo sapiens) + Importin subunit beta-1 (Homo sapiens) (UniProt P18754+P62826+Q14974) (assay: RanGTP/importin-beta interaction disruptors – biochemical, CFP-Ran/YFP-importin-beta FRET, RCC1, cell-free, primary screen (AID 434961;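 note: 0% = DMSO wells and 100% inhibition = RanGDP control wells on each plate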)). Conditions: active compounds read high, concentration not given here.

Question: Which inhibition does the source give for `Cc1noc(C)c1S(=O)(=O)Nc1ccc2c(c1)CC(=O)N([C@H](C)CO)C[C@H](C)[C@H](CN(C)C(=O)Nc1cccc3ccccc13)O2` here?
Answer: 5.9%

Question: How did the inhibition turn out when `C[C@@H]1CN([C@@H](C)CO)C(=O)Cc2cc(NC(=O)c3ccncc3)ccc2O[C@@H]1CN(C)C(=O)Nc1cccc2ccccc12` was run?
Answer: 2.94%

Question: With `Cc1noc(C)c1S(=O)(=O)Nc1cccc2c1O[C@@H](CN(C)Cc1ccc(C(F)(F)F)cc1)[C@@H](C)CN([C@@H](C)CO)C2=O` as the molecule, how does the inhibition read?
Answer: -1.54%

Question: `CNC[C@@H]1Oc2ccc(NC(=O)CCC(F)(F)F)cc2C(=O)N([C@@H](C)CO)C[C@H]1C` was tested. Which inhibition did it give?
Answer: 2.65%

Question: For `Cc1noc(C)c1NC(=O)N(C)C[C@@H]1Oc2ccc(NS(=O)(=O)c3cccs3)cc2C(=O)N([C@H](C)CO)C[C@@H]1C`, which inhibition is on record?
Answer: -1.63%

Question: `Cc1noc(C)c1NC(=O)N(C)C[C@@H]1Oc2ccc(N(C)C)cc2CC(=O)N([C@H](C)CO)C[C@@H]1C` was tested. Which inhibition did it give?
Answer: 1.55%

Question: Which inhibition does the source give for `C[C@H](CO)N1C[C@H](C)[C@@H](CN(C)S(=O)(=O)c2cccs2)Oc2ccc(NC(=O)Cc3ccccc3)cc2CC1=O` here?
Answer: 19.8% (active)

Question: With `C[C@@H]1CN([C@H](C)CO)C(=O)Cc2cc(NC(=O)Nc3ccc4c(c3)OCO4)ccc2O[C@@H]1CN(C)CC1CC1` as the molecule, how does the inhibition read?
Answer: 24.2% (active)

Question: How did the inhibition turn out when `CC(C)NC(=O)N(C)C[C@H]1OCCCC[C@H](C)Oc2ccc(NC(=O)CCCN(C)C)cc2C(=O)N([C@H](C)CO)C[C@@H]1C` was run?
Answer: -1.47%

Question: How did the inhibition turn out when `C[C@@H]1CN([C@H](C)CO)C(=O)CCCn2cc(nn2)CO[C@@H]1CN(C)C(=O)Nc1ccc(N2CCCCC2)cc1` was run?
Answer: 10.6%

Question: `C[C@H]1CCCCO[C@@H](CN(C)C(=O)Cc2ccccc2)[C@@H](C)CN([C@@H](C)CO)C(=O)c2cc(NS(C)(=O)=O)ccc2O1` was tested. Which inhibition did it give?
Answer: 3.79%

Question: For `C[C@@H]1CN([C@@H](C)CO)C(=O)c2cc(NS(C)(=O)=O)ccc2O[C@@H](C)CCCCO[C@@H]1CN(C)C(=O)Cc1ccccc1`, which inhibition is on record?
Answer: -3.41%

Question: Which inhibition does the source give for `C[C@H](CO)N1C[C@H](C)[C@@H](CN(C)Cc2ccncc2)Oc2c(NS(C)(=O)=O)cccc2C1=O` here?
Answer: 29.9% (active)

Question: For `CC(C)NC(=O)N(C)C[C@@H]1OCCCC[C@H](C)Oc2ccc(NC(=O)CCC(F)(F)F)cc2C(=O)N([C@@H](C)CO)C[C@H]1C`, which inhibition is on record?
Answer: -1.88%

Question: `COc1ccc(CN(C)C[C@H]2Oc3ccc(NC(=O)Nc4ccc(C(F)(F)F)cc4)cc3C(=O)N([C@@H](C)CO)C[C@H]2C)cc1` was tested. Which inhibition did it give?
Answer: 31.1% (active)

Question: For `C[C@H](CO)N1C[C@H](C)[C@H](CN(C)CC2CC2)Oc2ccc(NC(=O)Nc3ccc4c(c3)OCO4)cc2CC1=O`, which inhibition is on record?
Answer: -0.0887%

Question: With `C[C@@H]1CN([C@H](C)CO)C(=O)c2cccc(NC(=O)c3ccc(-c4nccs4)cc3)c2O[C@@H]1CN(C)CC1CC1` as the molecule, how does the inhibition read?
Answer: 29.6% (active)

Question: With `C[C@H](CO)N1C[C@H](C)[C@H](CN(C)S(=O)(=O)c2cn(C)cn2)OCCCC[C@H](C)Oc2ccc(NC(=O)CCCN(C)C)cc2C1=O` as the molecule, how does the inhibition read?
Answer: 1.98%

Question: `C[C@H](CO)N1C[C@H](C)[C@H](CN(C)S(=O)(=O)c2cccs2)Oc2c(NC(=O)Nc3ccc(C(F)(F)F)cc3)cccc2C1=O` was tested. Which inhibition did it give?
Answer: 3.84%

Question: With `Cc1ccc(S(=O)(=O)Nc2ccc3c(c2)CC(=O)N([C@H](C)CO)C[C@H](C)[C@@H](CN(C)Cc2ccncc2)O3)cc1` as the molecule, how does the inhibition read?
Answer: 0.0587%

Question: Which inhibition does the source give for `C[C@H]1CN([C@@H](C)CO)C(=O)Cc2cc(NC(=O)Cc3cn(C)c4ccccc34)ccc2O[C@@H]1CN(C)C(=O)Nc1ccccc1` here?
Answer: 0.0312%

Question: Which inhibition does the source give for `C[C@H]1CN([C@@H](C)CO)C(=O)c2cccc(NS(=O)(=O)c3cn(C)cn3)c2O[C@H]1CN(C)C` here?
Answer: 31% (active)

Question: With `C[C@@H]1CN([C@H](C)CO)C(=O)Cc2cc(NC(=O)Cc3ccccc3)ccc2O[C@@H]1CN(C)S(=O)(=O)c1cccs1` as the molecule, how does the inhibition read?
Answer: -2.73%

Question: For `C[C@@H]1CCCCO[C@@H](CN(C)C(=O)CCC(F)(F)F)[C@@H](C)CN([C@@H](C)CO)C(=O)c2cc(NC(=O)CCC(F)(F)F)ccc2O1`, which inhibition is on record?
Answer: 17.9% (active)

Question: For `C[C@@H]1CN([C@@H](C)CO)C(=O)Cc2cc(NS(=O)(=O)c3cn(C)cn3)ccc2O[C@@H]1CN(C)C(=O)Nc1ccc(F)cc1`, which inhibition is on record?
Answer: -4.41%

Question: `CNC[C@H]1Oc2c(cccc2N(C)C)C(=O)N([C@H](C)CO)C[C@H]1C` was tested. Which inhibition did it give?
Answer: -1.15%

Question: With `C[C@@H]1CCCCO[C@@H](CN(C)S(=O)(=O)c2ccccc2)[C@@H](C)CN([C@@H](C)CO)C(=O)c2cc(NS(C)(=O)=O)ccc2O1` as the molecule, how does the inhibition read?
Answer: 1.15%

Question: `C[C@H](CO)N1C[C@H](C)[C@H](CN(C)S(=O)(=O)c2cn(C)cn2)Oc2ccc(N(C)C)cc2CC1=O` was tested. Which inhibition did it give?
Answer: -2.21%

Question: Which inhibition does the source give for `C[C@H](CO)N1C[C@H](C)[C@H](CN(C)C(=O)Nc2cccc3ccccc23)OCCCC[C@H](C)Oc2ccc(NC(=O)c3ccncc3)cc2C1=O` here?
Answer: 0.239%

Question: How did the inhibition turn out when `C[C@@H]1CCCCO[C@H](CN(C)C(=O)Nc2ccccc2)[C@@H](C)CN([C@H](C)CO)C(=O)c2cc(NC(=O)Cc3ccccc3)ccc2O1` was run?
Answer: 0.496%

Question: With `Cc1noc(C)c1NC(=O)N(C)C[C@@H]1Oc2ccc(N(C)C)cc2CC(=O)N([C@H](C)CO)C[C@H]1C` as the molecule, how does the inhibition read?
Answer: 24.7% (active)

Question: With `C[C@@H]1CN([C@@H](C)CO)C(=O)c2cc(NC(=O)Nc3cccc4ccccc34)ccc2O[C@H]1CN(C)C(=O)Nc1cccc2ccccc12` as the molecule, how does the inhibition read?
Answer: -2.16%

Question: Which inhibition does the source give for `C[C@H]1CN([C@@H](C)CO)C(=O)c2cccc(NC(=O)c3ccc(-c4nccs4)cc3)c2O[C@H]1CN(C)C(=O)Nc1ccccc1` here?
Answer: 18.7% (active)

Question: With `Cc1noc(C)c1NC(=O)Nc1ccc2c(c1)CC(=O)N([C@H](C)CO)C[C@@H](C)[C@@H](CN(C)C(=O)NC(C)C)O2` as the molecule, how does the inhibition read?
Answer: 0.926%

Question: Which inhibition does the source give for `C[C@H]1CN([C@@H](C)CO)C(=O)Cc2cc(NC(=O)C3CC3)ccc2O[C@@H]1CN(C)C(=O)Nc1ccccc1` here?
Answer: -14.8%

Question: For `C[C@@H]1CN([C@@H](C)CO)C(=O)c2cc(NS(C)(=O)=O)ccc2O[C@@H](C)CCCCO[C@H]1CN(C)C(=O)Cc1ccccc1`, which inhibition is on record?
Answer: 20.6% (active)

Question: For `C[C@@H]1CN([C@H](C)CO)C(=O)c2cccc(NC(=O)c3ccc(-c4nccs4)cc3)c2O[C@@H]1CN(C)C(=O)Nc1ccccc1`, which inhibition is on record?
Answer: -1.55%

Question: How did the inhibition turn out when `C[C@@H]1CN([C@H](C)CO)C(=O)c2cc(NS(C)(=O)=O)ccc2O[C@@H](C)CCCCO[C@@H]1CN(C)Cc1ccncc1` was run?
Answer: 30% (active)
